# Assay results as given in PubChem BioAssay (NCI).
# The panel holds about 83,000 compounds, 20% with a hit somewhere; the sample as a whole holds those more often.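 For each line, cells grew in 96-well plates with the test compound present at a single concentration for 48 hours.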 Values without a mark were called inactive. Calls of active or inactive are those of the source. The calls were made as follows: active = growth percent below 10; inactive = the rest.
# Test system: HL-60(TB) leukemia
# Assay: NCI-60 one-dose screen, 48 h (100 = growth as untreated, 0 = no growth, -100 = all killed)
# Settings: 10 µM unless noted
row,Compound,growth
1,Cc1ccc(C=C2C(=O)NC(=O)NC2=O)cc1,101%
2,Cc1cc(N2CCOCC2)nc(N(CCNc2ccnc3cc(Cl)ccc23)Cc2ccco2)n1,-65.1% (active)
3,S=C(Cc1ccccc1)N1CCN(c2ccccc2Cl)CC1,92.1%
4,O=c1oc2ccccc2cc1-c1csc(N/N=C/c2cc3ccccc3nc2Cl)n1,116%
5,c1cc(C2CCCCC2)ccc1OCCCCCCN1CCNCC1,-38.4% (active)
6,Cc1cc(N2CCN(C)CC2)nc(NC2CCCC(Nc3ccnc4cc(Cl)ccc34)C2)n1 (stereo not given),-64.9% (active)
7,CCN(CC)Cc1cc(Nc2cc(C(F)(F)F)c(C#N)c3nc4ccccc4n23)ccc1O,-10.9% (active)
8,CCCCN(CCCC)CC(O)c1ccc(OCc2ccccc2)c2ccccc12 (stereo not given),-23.6% (active)
9,Cn1c(=O)c2c(ncn2CCC(=O)Nc2ccc(F)cc2)n(C)c1=O,94.1%
10,OC(c1ccccc1)c1ccccn1 (stereo not given),99.9%
11,CCN(Cc1ccc(Cl)c(Cl)c1)c1ccc2nc(N)nc(N)c2c1C,-79.5% (active)
12,CC(C)(C)CC(C)(C)NCc1cc(C(C)(C)C)cc(CNC(C)(C)CC(C)(C)C)c1O,-33.8% (active)
13,CCN(CC)CCNc1ccc(CO)c2oc3cc(Cl)ccc3c(=O)c12,111%
14,COC(=O)/C=C1\S/C(=N\Nc2ccc([N+](=O)[O-])cc2[N+](=O)[O-])N(C2CCCCC2)C1=O,8.63% (active)
15,COc1ccc(N=Cc2c(O)ccc3c2oc2cc(Cl)c(O)c(Cl)c23)cc1,86.6%
16,COc1cc(NCCCN(CC(C)C)C2CCCC2)c2ncccc2c1,22.5%
17,C=C(C)[C@@H]1CC[C@]2(C(=O)NC(C)=O)CC[C@]3(C)[C@H](CC[C@@H]4[C@@]5(C)CCCNC(C)(C)[C@@H]5CC[C@]43C)[C@@H]12,-51.2% (active)
18,Nc1nc(N(Cc2ccccc2)c2ccccc2)c2cn[nH]c2n1,32.8%
19,COc1cc(C(=O)N2N=C(c3ccc(S(C)(=O)=O)cc3)CC2c2ccco2)cc(OC)c1OC (stereo not given),90.3%
20,COc1ccc(C(=O)N2c3ccccc3Sc3ccccc32)c(C(F)(F)F)c1,2.01% (active)

row,Compound,growth
1,OC(CCN1CCCC1)(c1ccccc1)C1CCCCC1 (stereo not given),119%
2,FC(F)(F)c1ccc(-c2cnc(Cl)nc2NCc2cc(C(F)(F)F)cc(C(F)(F)F)c2)cc1,5.98% (active)
3,CC(C)(C)N1CC(OC(N)=O)C1,110%
4,CCCCCCCCCCOC(C)=O,107%
5,COc1ccc(-c2cc(Nc3ccnc(N4CCOCC4)n3)on2)cc1,-29.9% (active)
6,COc1ccc(-c2nn(-c3ccc(NC(=O)Nc4ccc(Cl)c(Cl)c4)cc3)cc2-c2ccncc2)cc1Cl,5.24% (active)
7,c1ccc(N2CCN(c3nncc4ccccc34)CC2)nc1,96.6%
8,O=Cc1c(OCc2cnnn2CC(=O)Nc2ccc(Br)cc2)ccc2ccccc12,105%
9,O=c1[nH]c(Cc2nc3ccccc3s2)nc2cc(Br)ccc12,77%
10,NC(=O)CC1(c2ccccc2)CCCCC1,98.4%
11,CC(=O)Nc1cccc(-n2c(=O)n(C3CC3)c(=O)c3c(Nc4ccc(I)cc4F)n(C)c(=O)c(C)c32)c1,27.1%
12,COc1cc(/C=C/c2cc(/C=C/c3ccc(O)c(OC)c3)n(C(=O)Nc3ccccc3Cl)n2)ccc1O,-24.3% (active)
13,CCN(CC)CCN1C(=O)c2cccc3c(-c4ccc5c(c4)ncn5C4CCCCC4)ccc(c23)C1=O,-15.2% (active)
14,COc1cc2cc3c(nc2cc1OC)CCN3Cc1ccc(NC(=O)c2ccc(Cl)c(C(F)(F)F)c2)cc1,99.5%
15,CN(C)c1ccc(CNCCO)cc1,96.1%
16,O=C1/C(=C/c2ccccc2O)CC/C1=C\c1ccccc1O,11.9%
17,CCCCCCCCCCCC[n+]1ccccc1,-49.7% (active)
18,Cc1c2c(cn1Cc1ccccc1)CCc1cn(C)nc1-2,63.4%
19,N#C/C(Sc1nc2sc3c(c2c(=O)n1Cc1ccccc1)CCCC3)=C1/SC=C(c2ccc(Cl)cc2)N1c1ccccc1,84.3%
20,C#CCNC(=O)c1cccc2c1cc(C)n2-c1nc2c(c(NCc3ccccc3)n1)CCCC2,0.47% (active)
